Hits are enriched below; roughly 3.8% of the tested compounds scored in any of these assays.
HT1080NT lethal: kills 2HG-producing HT-1080-NT fibrosarcoma cells. HT-1080-NT fibrosarcoma viability, CellTiter-Glo ATP luminescence, 48 h. 360,000 compounds, 1.6% hits. Potency, µM (top dose mostly 46.1 µM), without a hit: at the highest dose activity, negative = less viability, hits mostly cytotoxic;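 also: NT is the 2HG producing partner of a matched IDH1 knockdown line; 0% = DMSO-treated cells and -100% = media-only wells without cells; nearly all actives have a fitted effect of over 55% in size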
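Toxicity toward the 2HG-producing NT line was scored as %Activity, normalised to DMSO and no-cell wells, from CellTiter-Glo luminescence after 48 hours' treatment.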
ATXN2 expr inh: inhibitors of ATXN2 expression | HEK-293 ATXN2-luciferase reporter, luminescence, 24 h | Potency, µM (series often up to 57 µM), for the others: at the top dose activity change, negative = inhibition, usual class: inhibitors | 360,000 compounds, 0.72% hits | AID 1745845; also: % is scaled to controls: 0 for no effect and ±100 for the full control effect; nearly all actives have a fitted effect of over 55% in size
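qHTS (up to 57 uM final) was run with 24 h compound exposure of reporter cells at 37 °C. Each well was multiplexed: SteadyGlo luminescence measured ATXN2-luciferase expression after a fluorogenic Gly-Phe-AFC viability readout (25 uM final).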
HepG2 viability: kills HepG2 cells in TGF-b inhibitor counter-screen. Potency, µM (series often up to 46.1 µM), for inactives: top-dose activity change, negative = cytotoxicity, most hits filed as cytotoxic. HepG2 CAGA-GFP viability, ATP luminescence, 18 h. 410,000 compounds, 0.76% hits
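CellTiter-Glo luminescence gave cytotoxicity after 18 hours at 37 degrees C. The cells were HepG2 CAGA-GFP in 1% FBS DMEM, stimulated with 500 pg/mL TGF-beta after compound addition. %Activity was normalised to no-cell wells (complete cell-killing) and DMSO (no toxicity), and curves were fitted and classified.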
ATXN viability: cell viability loss in ATXN counter-screen; S2 cells (HEK-293 line with an ATXN2-luciferase reporter) viability, CellTiter-Fluor protease fluorescence, 24 h; Potency, µM (highest dose often 56.7 µM), actives largely listed as cytotoxic; 400,000 compounds, 0.49% hits; also: nearly all actives have a fitted effect of over 40% in size
TGFb SMAD3 inh: blocks TGF-b signaling; HepG2 CAGA-GFP TGF-b/SMAD3 reporter, GFP fluorescence, 18 h; TGF-beta stimulated, 500 pg/mL final; Potency, µM (top dose mostly 46.1 µM), for the others: at the top dose activity, negative = inhibition, actives largely listed as inhibitors; 410,000 compounds, 1.2% hits; AID 588855; also: % is scaled to controls: 0 for no effect and ±100 for the full control effect; nearly all actives have a fitted effect of over 65% in size
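HEPG2 CAGA-GFP cells (1000/well, DMEM with 1% FBS) were pre-incubated 2 h at 37 degrees C, given compound by pin tool, then stimulated with TGF-beta at 500 pg/mL final for 18 h before per-cell GFP fluorescence imaging.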
HT1080 IDH1KD tx: HT-1080 IDH1 knockdown cell toxicity (counter line). HT-1080 IDH1 knockdown viability, ATP luminescence, 48 h. Potency, µM (titrated, usually from 46.1 µM), inactives show at the highest dose activity, negative = toxicity, actives largely listed as cytotoxic. 360,000 compounds, 2% hits;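 also: 0% = DMSO wells and -100% = cell-free medium wells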
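Using the IDH1-knockdown HT-1080 line run in the same batch and compound series as the NT line, viability after 48 h at 37 °C was determined by CellTiter-Glo luminescence and expressed as % activity.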
The depositor's hits bear a star; i = inactive; u = inconclusive; x = no result shown. Calls follow the shape of the dose curve; as a rule, active = well fitted curve in the direction sought with a large enough effect; inconclusive = small, poorly fitted or top-dose-only effect, or another doubt; inactive = no such curve, though single readings can be large; an effect the other way counts as inactive or inconclusive. Potency is read from the fitted curve at half-maximal effect.

SMILES | HT1080NT lethal | ATXN2 expr inh | HepG2 viability | ATXN viability | TGFb SMAD3 inh | HT1080 IDH1KD tx
CCC1CC=CC2C1C(=O)N(Cc1ccccc1)C2c1cccc([N+](=O)[O-])c1 (stereo not drawn) | x | x | -78% | x | 10µM* | x
CCO[C@@H]1OC(C(=O)N2CCN(Cc3ccc4c(c3)OCO4)CC2)=C[C@H](C2CCCCC2)[C@H]1CCCO | -16% | u | -1% | 18µM* | u | -16%
CCc1nc2ccc(C(=O)Nc3cc(-c4ccccc4)ccc3OC)cn2c1N(C)Cc1nccs1 | u | 0% | -32% | u | u | 23µM*
CCOC(=O)c1cnc(-n2nc(C)cc2C)nc1NC1CCCC1 | u | u | 11µM* | u | u | u
O=S(=O)(Nc1nc2ccccc2nc1Nc1cccc(S(=O)(=O)N2CCCCC2)c1)c1ccccc1 | 6.5µM* | u | -40% | u | 71% | u
O=C(CSc1nnc(-c2ccccc2F)o1)N1CCc2ccccc21 | x | 8% | -1% | u | -3% | x
C[C@H]1CN([C@@H](C)CO)C(=O)Cc2cc(NC(=O)CCC(F)(F)F)ccc2O[C@H]1CN(C)Cc1ccc(-c2ccccc2)cc1 | 23µM* | u | 18µM* | x | 13µM* | 21µM*
C[C@@H]1CN(Cc2ccc3c(c2)CN(Cc2cccc4cccnc24)CCO3)C[C@H](C)O1 | x | x | x | i | x | x
CC(C)Cc1ccc(S(=O)(=O)N2CCC(c3ccncc3)CC2)cc1 | x | 16µM* | -65% | u | u | x
CCCS(=O)(=O)NCc1c(C)ncc2c1CCN(C(=O)c1ccc3[nH]c4c(c3c1)CCCC4)C2 | x | x | x | i | x | x
Cc1[nH]nc(-c2cccnc2)c1N=NN(C)C | 21µM* | 0% | 14µM* | x | u | 21µM*
CN1CCN(/N=C/c2ccc(N(c3ccccc3)c3ccccc3)cc2)CC1 | -13% | 0.84µM* | 4% | x | 2µM* | -5%
Cc1nc(N/N=C/c2cccc(F)c2)cc(N2CCOCC2)n1 | -1% | -6% | -18% | i | 70% | -1%
CCCCNC(=O)[C@@H]1CC=C[C@@H]2CCN(Cc3ccc(Cl)c(Cl)c3)C(=O)[C@@H]21 | 19% | -24% | -27% | u | 7.9µM* | -9%
O=C(O)CSc1cc(NS(=O)(=O)c2ccc(Br)cc2)c2ccccc2c1O | 21µM* | x | -27% | i | u | 16µM*
Cc1ccc(-n2c(=O)c3c4c(sc3n(CC(=O)c3ccc(Cl)cc3)c2=O)CCC4)cc1C | x | 7% | -42% | i | -27% | x
O=C(CNC(=O)c1ccc2c(c1)OCO2)N/N=C/c1cccc([N+](=O)[O-])c1 | 16% | x | 2% | i | -10% | 16%
O=C(O)c1cccc(Nc2nc(-c3ccccc3)nc3ccccc23)c1 | -14% | 11% | -6% | i | -29% | -15%
COC(=O)N1C(=O)[C@](Cc2ccccc2)(c2ccccc2)N1C(=O)OC | 0% | -26% | -89% | u | u | -2%
Cc1c(C(=O)N2CCCCCC2)c(S(=O)(=O)N(Cc2ccccc2)C(C)(C)C)c(C)n1C | x | -4% | -18% | u | -23% | x
CC1=C(\C=C/C(C)=C/C=C\C(C)=C\C(=O)O)C(C)(C)CCC1 | x | x | x | i | x | x
CCOc1ccc(S(=O)(=O)NCc2ccccn2)cc1NC(=O)c1ccccc1F | 0.92µM* | -8% | 2% | i | 13% | u
Cc1cccc(Nc2nnc(SCC(=O)NC(=O)Nc3ccc4c(c3)OCCO4)s2)c1 | 23µM* | u | -6% | i | 3% | u
COCC(=O)OC1CCn2c1nc1c2C(=O)C(C)=C(NC(C)=O)C1=O (stereo not drawn) | 7.3µM* | 10µM* | -87% | x | u | 4.6µM*
COc1cccc(C(=O)Oc2c(Sc3ccc(C)cc3)c(C)nn2C(C)(C)C)c1OC | x | u | 13µM* | x | 13µM* | x
SMILES | HT1080NT lethal | ATXN2 expr inh | HepG2 viability | ATXN viability | TGFb SMAD3 inh | HT1080 IDH1KD tx
CC(C)Oc1ccc(F)cc1-c1cc(C(=O)N2CCc3ccccc3C2)[nH]n1 | -19% | u | -33% | u | 14µM* | -22%
Cc1ccccc1CN1CCC(n2nccc2NC(=O)CCCc2ccccc2)CC1 | 0% | x | 18µM* | i | -1% | -1%
COc1ccc(/C=C/C(=O)N2CCc3c(cnc(C)c3CNC(=O)c3ccsc3)C2)cc1OC | x | x | x | i | x | x
CCC(C)(C)c1ccc(Oc2cccc(C(=O)O)c2)cc1 | 5% | 61% | 0% | i | -1% | 9%
CC(N=C1NS(=O)(=O)c2ccccc21)C(=O)Nc1ccc(F)cc1Cl (stereo not drawn) | 10% | x | -12% | x | -20% | 0%
C[C@@H]1Cc2c(O)c(O)cc(O)c2C(=O)O1 | -6% | 5% | -1% | i | 12% | -3%
Cc1ccccc1C(=O)Nc1cc(S(=O)(=O)N2CCCCC2)ccc1N1CCN(C)CC1 | u | -18% | -28% | i | -23% | -4%
Cc1c(Cl)cccc1NC(=O)CN1C(=O)COc2ccc(S(=O)(=O)Nc3ccccc3)cc21 | x | -9% | -20% | u | 10µM* | x
C=C1C(=O)[C@]23C[C@H]1CCC2[C@@]1(C)C(C[C@@H]3O)[C@](C)(C(=O)O)C[C@H](O)[C@@H]1O (stereo partly drawn) | 28% | 3% | -2% | i | -4% | -2%
COc1ccc(OC)c(-c2cc(Cl)c3c(c2)CC(CNC(=O)C(C)N2CCOCC2)O3)c1 (stereo not drawn) | x | x | x | i | x | x
COc1ccc(Br)cc1CN1CCN(Cc2c[nH]c3ccccc23)CC1 | u | u | -97% | i | u | 21µM*
CC(C)(C)C(=O)N1CCN(c2ccc(NC(=O)c3ccco3)cc2)CC1 | 18% | 26% | 10% | i | 18% | 20%
CC1CC=CC2C1C(=O)N(Cc1ccccc1)C2c1ccc2ccccc2c1 (stereo not drawn) | x | x | -75% | x | 11µM* | x
Cc1ccc(-n2nc(C)c(NC(=O)CCl)c2C)cc1C | u | u | -68% | x | u | u
COc1ccc(NC(=O)CCc2c(C)nc3c(-c4ccccc4)c(C)nn3c2C)cc1Cl | x | 0% | 0% | i | 3% | x
COc1ccc(C2=NOC(COc3ccc4c(C)cc(=O)oc4c3)C2)c(OC)c1 (stereo not drawn) | u | -24% | 21% | u | u | 5.8µM*

Assay outcomes: PubChem BioAssay, National Center for Advancing Translational Sciences (NCATS)
